Test [1] in a line: qHTS assay to identify small molecule antagonists of the vitamin D receptor (VDR) signaling pathway - cell viability counter screen (AID 743225). Also: nearly all actives have a fitted effect of over 50% in size. Also: potency is read from the fitted curve at half-maximal effect. The method in brief:
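VDR-bla HEK 293T cells, 4 h pre-incubation at 37C, then compound plus 1-alpha,25-dihydroxyvitamin D3 (3 nM final) for 16 h. After the beta-lactamase FRET read, CellTiter-Glo was added to the same wells; luminescence after 30 min at room temperature.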

Test [2] can be described thus: qHTS assay to identify small molecule agonists of the NFkB signaling pathway - cell viability counter screen (AID 1159515; calls by dose curve; also: nearly all actives have a fitted effect of over 55% in size; also: potency is read from the fitted curve at half-maximal effect). An outline of the steps: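 5 hr compound treatment of NFkB-bla ME-180 cells (2,000/well, seeded overnight beforehand), followed by reporter substrate for 1.5 hr. CellTiter-Glo added afterward; luminescence after 30 min RT.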
In general terms: In qHTS, concentration-response curves come from the screen itself.

A short description of test [3]: qHTS assay to identify small molecule agonists of the endoplasmic reticulum stress response signaling pathway - cell viability counter screen (AID 1159517; calls by dose curve; also: nearly all actives have a fitted effect of over 50% in size; also: potency is read from the fitted curve at half-maximal effect). An outline of the steps:
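ESRE-bla HeLa cells, 1,500 per well, seeded overnight then treated with compounds for 5 hr at 37 C. After the beta-lactamase read, viability in the same wells is measured by CellTiter-Glo luminescence after 30 min at room temperature.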

The nature of test [4]: qHTS assay to identify small molecule antagonists of the retinoid-related orphan receptor gamma (ROR-gamma) signaling pathway - cell viability counter screen (AID 1159520). Also: nearly all actives have a fitted effect of over 50% in size. Also: potency is read from the fitted curve at half-maximal effect. An outline of the steps: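 Tet-on ROR gamma CHO cells were given compounds for 2 hr, then doxycycline hyclate at 1 uM final, and incubated 16 hr at 37 C. Viability was measured as ATP content by CellTiter-Glo luminescence.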

The target in test [5] is Nuclear receptor ROR-gamma (Homo sapiens) (UniProt P51449). Briefly: qHTS assay to identify small molecule antagonists of the retinoid-related orphan receptor gamma (ROR-gamma) signaling pathway (AID 1159521; also: nearly all actives have a fitted effect of over 50% in size; also: potency is read from the fitted curve at half-maximal effect). An outline of the steps: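 Tet-on RORγ CHO cells carrying a ROR response element–luciferase reporter were pretreated with compounds for 2 h, then induced with 1 uM (final) doxycycline hyclate for 16 h at 37 C. Antagonism was read as decreased ONE-Glo luminescence.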

Test [6] in a line: qHTS assay to identify small molecule agonists of the AP-1 signaling pathway - cell viability counter screen (AID 1159525; calls by dose curve; also: nearly all actives have a fitted effect of over 55% in size; also: potency is read from the fitted curve at half-maximal effect). The method in brief:
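AP-1-bla ME-180 cells in Opti-MEM with 0.5% dialyzed FBS, compound exposure 5 h at 37 C in 15-point titration. Viability read in the same wells as ATP content by CellTiter-Glo luminescence, normalised to tetra-n-octylammonium bromide and DMSO controls.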

Test [7] can be described thus: qHTS assay to identify small molecule agonists of the endoplasmic reticulum stress response signaling pathway (AID 1159516; active = well fitted activation curve with a large enough effect in the signal ratio in the repeat runs, not every such curve was filed as active; the % refers to the signal ratio). The method in brief:
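Reporter HeLa cells (ESRE-beta-lactamase) underwent 5 hr compound incubation at 37 C and 5% CO2 in quantitative HTS format. Detection followed 2 hr of FRET substrate loading at room temperature.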

Test [8] can be described thus: qHTS assay to identify small molecule agonists of the AP-1 signaling pathway (AID 1159526; calls by dose curve; also: potency is read from the fitted curve at half-maximal effect).
Test [9] deals with Retinoic acid receptor RXR-alpha (Homo sapiens) (UniProt P19793). Briefly: qHTS assay to identify small molecule agonists of the RXR signaling pathway (AID 1159527; calls by dose curve; also: nearly all actives have a fitted effect of over 35% in size). An outline of the steps: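 GeneBLAzer RXR-alpha-UAS-bla HEK 293T cells in medium with 2% charcoal-stripped FBS, pre-incubated 5 hr at 37 C, then exposed to compounds 16 hr. Beta-lactamase reporter read by FRET substrate, 2 hr room temperature, 460/530 nm emission.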
Retinoic acid receptor RXR-alpha (Homo sapiens), sequence (P19793 whole entry, looked up): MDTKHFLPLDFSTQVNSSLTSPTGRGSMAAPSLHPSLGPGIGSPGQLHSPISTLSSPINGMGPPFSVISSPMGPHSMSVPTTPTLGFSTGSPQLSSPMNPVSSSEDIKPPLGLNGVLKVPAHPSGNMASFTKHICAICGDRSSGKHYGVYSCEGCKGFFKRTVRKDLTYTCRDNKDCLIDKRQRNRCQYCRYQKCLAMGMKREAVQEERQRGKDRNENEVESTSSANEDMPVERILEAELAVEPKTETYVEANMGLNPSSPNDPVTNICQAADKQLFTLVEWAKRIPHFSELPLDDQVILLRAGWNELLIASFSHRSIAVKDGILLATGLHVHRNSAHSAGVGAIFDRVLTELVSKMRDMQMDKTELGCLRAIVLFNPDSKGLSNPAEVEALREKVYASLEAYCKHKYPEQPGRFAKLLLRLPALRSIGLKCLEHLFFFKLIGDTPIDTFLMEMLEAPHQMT

Test [10] can be described thus: qHTS assay to identify small molecule agonists of the RXR signaling pathway - cell viability counter screen (AID 1159529). Also: nearly all actives have a fitted effect of over 50% in size. Also: potency is read from the fitted curve at half-maximal effect. The method in brief:
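RXR-alpha-UAS-bla HEK 293T cells in medium with 2% charcoal-stripped FBS were preincubated 5 hr, then exposed to compounds for 16 hr at 37 C. Viability was read as CellTiter-Glo luminescence after 30 min at room temperature.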

“And” between values parts separate entries of the source, which are not always exact repeats. Equal values may be shown once. Records with an inconclusive call do not appear. Some structures have more than one record in an assay (separate samples or runs), and their calls can disagree. The source made the active and inactive calls. Unless noted, calls follow the shape of the dose curve; as a rule, active = well fitted curve in the direction sought with a large enough effect in the repeat runs; inconclusive = weak or mixed curves; inactive = no such curve, though single readings can be large; an effect the other way counts as inactive or inconclusive.

Take `CC(C)(c1ccccc1)c1ccc(Nc2ccc(C(C)(C)c3ccccc3)cc2)cc1`: the Potency entry in [1], in test [2], in test [3], in [4] and in test [6] was “inactive” in each case. Besides, the Potency in test [5] was 24.3 µM (active) and inactive.

Take `CCCCCCCCCCCC[N+](C)(C)C`: the Potency was 54.9 µM (active) in [1]; 24.3 µM (active) and 21.7 µM (active) in test [5]. Further, the Potency result in test [2], in test [4] and in test [8] was “inactive” each time. Moreover, in [7], the outcome was inactive.

Take `O=C1OC2(c3ccc(O)cc3Oc3cc(O)ccc32)c2ccccc21`: the Potency entry in test [1], in test [2], in [3], in test [4], in test [5] and in [6] was “inactive” in each case.

Take `Nc1nc2ccccc2[nH]1`: the Potency entry in test [1], in [2], in test [3], in test [4], in [6] and in test [9] was “inactive” throughout. The Potency result in test [10] is “inactive”.

With `Oc1c(Cl)cc(Cl)cc1Sc1cc(Cl)cc(Cl)c1O`, the Potency was 24.6 µM (active) and 55.9 µM (active) and 43.6 µM (active) in test [1]; 55.1 µM (active) and inactive in test [2]; 55.1 µM (active) and 55.9 µM (active) and 49 µM (active) in test [3]; 15.4 µM (active) and 21.7 µM (active) in [4]; 49.1 µM (active) in test [10].

As to `Nc1cc(Cl)c(-c2cc(Cl)c(N)cc2Cl)cc1Cl`, the Potency in test [1] is 21.9 µM (active); in test [2], 48.9 µM (active) and 54.9 µM (active); in [3], 54.9 µM (active); in test [4] it was 61.1 µM (active); in test [5], 7.69 µM (active) and 7.7 µM (active); in test [6] it was 38.9 µM (active) and 54.9 µM (active). Moreover, the Potency in test [10] is 17.4 µM (active).

In the case of `Clc1ccc2c(c1)C(N1CCNCC1)=Nc1ccccc1O2`, the Potency in test [1] is 49 µM (active) and inactive. For the same molecule, the Potency result in test [2], in [3], in [4], in test [5], in [6] and in test [9] was “inactive” each time. The Potency result in test [10] is “inactive”.

Regarding `CCCCCCCCCCCCc1ccccc1O`, the Potency in test [1] was 17.2 µM (active) and 21.9 µM (active); in test [2] it was 19.2 µM (active) and 21.9 µM (active); in [3], 17.2 µM (active) and 24.5 µM (active); in test [4] it was 60.3 µM (active) and 27.3 µM (active); in test [5], 67.7 µM (active) and 24.3 µM (active); in [10], 17.2 µM (active) and 19.5 µM (active).

As to `CCCCCCC(O)CCCCCCCCCCC(=O)O` (centres undefined), the Potency entry in test [2], in test [3], in test [4], in test [6] and in test [9] was “inactive” throughout.

On to `CC(C)CCOC(=O)c1ccc(N(C)C)cc1`, for which the Potency entry in [1], in test [3], in test [4], in test [5], in [6] and in test [8] was “inactive” throughout. In addition, the Potency entry in [9] and in test [10] was “inactive” each time. Besides, the molecule was called inactive in [7].

For `CC[C@]1(O)C[C@@H]2CN(CCc3c([nH]c4ccccc34)[C@@](C(=O)OC)(c3cc4c(cc3OC)N(C)[C@H]3[C@@](O)(C(=O)OC)[C@H](OC(C)=O)[C@]5(CC)C=CCN6CC[C@]43[C@@H]65)C2)C1`, the Potency result in test [1], in [2], in test [3] and in test [6] was “inactive” throughout. Besides, the Potency in test [5] is 596 nM (active) and 8.41 µM (active); in [8], 268 nM (active).

On to `O=S(=O)(O)c1ccc2nc(-c3ccccc3)[nH]c2c1`, for which the Potency is 13.1 µM (active) in [2] and 46.6 µM (active) in [3]. For the same molecule, the outcome in [7] was inactive. Further, the Potency entry in [8], in test [9] and in [10] was “inactive” throughout.

Consider `Nc1ccc2cc3ccccc3cc2c1`, for which the Potency entry in test [1], in test [2], in [3], in test [4], in test [5] and in [8] was “inactive” each time.

Consider `CN(C)c1ccc(C(=C2C=CC(=[N+](C)C)C=C2)c2ccccc2)cc1`, for which the Potency is 490 nM (active) and 3.38 µM (active) in [1]; 3.09 µM (active) and 10.7 µM (active) in [2]; 27.5 µM (active) in [3]; 5.45 µM (active) and 4.22 µM (active) and 10.6 µM (active) in test [4]; 848 nM (active) in test [8].

For `COc1ccc(CCN(C)CCCC(C#N)(c2ccc(OC)c(OC)c2)C(C)C)cc1OC` (centres undefined), the Potency entry in [3], in [4] and in test [5] was “inactive” in each case.

Take `c1ccc2c(c1)-c1cccc3c1c-2cc1ccccc13`: the Potency result in test [1] and in test [3] was “inactive” each time. In addition, the Potency in test [4] was 53.2 µM (active); in test [8] it was 17 µM (active) and 38.9 µM (active).

`c1cc(C(c2ccc(OCC3CO3)cc2)C(c2ccc(OCC3CO3)cc2)c2ccc(OCC3CO3)cc2)ccc1OCC1CO1` (centres undefined): the Potency entry in test [1], in test [3], in test [4] and in test [10] was “inactive” each time.

For the molecule `Cc1cccc(O)c1C`, the Potency entry in [1], in test [3], in test [4], in [5], in test [8] and in [9] was “inactive” throughout. In test [10], the Potency entry was “inactive”. Besides, the result in test [7] was inactive.

As for `CCN(CC)c1ccc2c(C)cc(=O)oc2c1`, the Potency result in [1], in test [3], in [4], in [5], in [6] and in test [10] was “inactive” in each case.

`CN1C(=O)c2ccc([N+](=O)[O-])cc2C1=O`: the Potency entry in test [1], in test [3], in test [4], in test [5], in test [6] and in test [8] was “inactive” throughout. The Potency entry in test [9] and in [10] was “inactive” in each case. The molecule was classed as inactive in test [7].

For the molecule `CC[C@H]1CN2CCc3cc(OC)c(OC)cc3[C@@H]2C[C@@H]1C[C@H]1NCCc2cc(OC)c(OC)cc21`, the Potency result in [1], in [6] and in test [10] was “inactive” each time. For the same molecule, the Potency is 6.94 µM (active) and 4.25 µM (active) in test [3]; 173 nM (active) and 750 nM (active) in test [5].

As to `CC1=CC(=O)c2ccccc2C1=O`, the Potency is 17.4 µM (active) and 21.3 µM (active) in test [1]; 43.6 µM (active) in test [3]; 15.4 µM (active) and 29.8 µM (active) in test [4]; 12.2 µM (active) in test [5]; 17.4 µM (active) in [6]; 24.5 µM (active) and 21.3 µM (active) in test [10]. Besides, in test [7], the result was inactive.
